A selection: hits, their analogues and other compounds. The true share with any hit is near 13%.
HCV inhibitor: inhibitors of hepatitis C virus infection. Huh7.5.1 HCVcc-Cre infection, luciferase reporter, 44 h. AID 651820. Potency, µM (titrated, usually from 41.8 µM), inactives show top-dose activity change, negative = inhibition, hits mostly inhibitors. hit rate 3.4% among 340,000; also: potency is read from the fitted curve at half-maximal effect
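Reporter virus HCVcc-Cre (~0.5 moi) infects cells exposed to compound; seeding density 1,000 cells/well with 4 h settling beforehand. Luminescence, 15 sec read, taken 44 h post-infection following a 15 min RT substrate incubation.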
Pf growth 96h: P. falciparum growth inhibition at 96 hours; P. falciparum luciferase reporter growth, 96 h; Potency, µM (series often up to 28.7 µM), for inactives: at the top dose activity change, negative = inhibition, actives largely listed as inhibitors; hit rate 6.9% among 320,000; also: potency is read from the fitted curve at half-maximal effect
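P. falciparum expressing integrated firefly luciferase, in erythrocytes at 2% hematocrit, 0.05% parasitemia, incubated with compounds 96 h at 37 C, 5% CO2. Growth inhibition read as loss of luminescence; two-generation exposure targets delayed-death apicoplast inhibitors.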
Pf growth 48h: inhibits P. falciparum growth in the first generation, 48 h; P. falciparum luciferase growth in erythrocytes, 48 h; Potency, µM (highest dose often 28.7 µM), for inactives: at the highest dose activity change, negative = inhibition, most hits filed as inhibitors; hit rate 5.9% among 310,000; also: potency is read from the fitted curve at half-maximal effect
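Parasite viability was followed by luminescence of a genomically integrated firefly luciferase. Cultures held 0.1% parasitemia at 2% hematocrit (final), incubated under 5% CO2 at 37 C.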
HCMV antiviral: blocks human cytomegalovirus replication. hit rate 4.5% among 410,000. activity change, negative = inhibition, % at 57.5 µM. AID 1259415. HFF cells, HCMV-luciferase reporter, 72 h; hits give low values; in the data active = activity change below about -60%; inconclusive = no clear call, values can overlap the other calls; inactive = above about -39%
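Compounds were evaluated in HFFs infected with an HCMV luciferase reporter virus (MOI 1 PFU/cell). Luciferase in lysates collected 72 h post infection served as the replication measure.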
Starred values were filed as active, the others as inactive; ? = inconclusive; . = no result given; + = active, no number; ! = repeats disagree; [ ] = dose if it differs, or a comment. Unless noted, calls follow the shape of the dose curve; as a rule, active = well fitted inhibition curve with a large enough effect; inconclusive = small, poorly fitted or top-dose-only effect, or another doubt; inactive = no such curve, though single readings can be large or run the other way. % is scaled to controls: 0 for no effect and ±100 for the full control effect.

SMILES	HCV inhibitor	Pf growth 96h	Pf growth 48h	HCMV antiviral
CC1CCCCN1CC(O)COc1ccc(OCC(O)CN2CCCCC2C)cc1 (centres undefined)	?	150%	?	23
CCc1ccc(NC(=O)c2cnn(-c3ccccc3)c2C2CCNCC2)cc1	28%	25%	?	?
O=c1nc2n(c3cc(Cl)c(S(=O)(=O)N4CCOCC4)cc13)CCCCC2	-3%	9.3µM*	-17%	-9
COc1cc(NC(=O)CSc2nc3nc(C)c(Cc4ccccc4)c(C)n3n2)cc(OC)c1OC	.	.	.	-4
CCOc1ccc(CCNC(=O)c2c(C)noc2C)cc1OCC	-18%	-4%	?	-20
CN(Cc1nc(Cc2ccccc2F)no1)[C@@H]1CS(=O)(=O)C[C@H]1O	20%	12µM*	34%	17
CC1CCN(C(=O)Cn2c3ccccc3c3nc4n(c(=O)c32)CCCS4)CC1	8%	6%	-10%	-61*
COc1ccc(NS(=O)(=O)c2cc(NC(=O)c3cnc(C)cn3)ccc2N2CCCCC2)cc1	?	?	12µM*	-74*
Cc1ccccc1C(=O)Nc1cccc(OCc2cc(=O)n3c4c(sc3n2)CCCC4)c1	.	.	.	-2
COc1ccc2cc(CNc3ccc(C)cc3)c(=O)n(CC(=O)Nc3cccc(C(F)(F)F)c3)c2c1	.	.	.	1
COc1ccc(C(=O)c2cn(Cc3ccc(C)cc3)c3cc4c(cc3c2=O)OCO4)cc1	.	.	.	-65*
O=c1sc2ccccc2n1COc1ccccc1	20%	-3%	-6%	-95*
Cn1cnnc1SCC(=O)OCN1C(=O)c2ccccc2C1=O	7%	.	24%	-4
CCCCNC(=O)c1sc2ncnc(N3CCc4ccccc4C3)c2c1C	?	15µM*	?	?
COCC(C)NC(=O)C1CC(c2cccc(Br)c2)=NO1 (centres undefined)	3.2µM*	35%	8%	30
Cc1ccccc1NC(=NCCCN1CC1)Nc1ccccc1C	?	.	.	-77*
O=c1cc(Nc2cccc(Br)c2)[nH]c(=O)[nH]1	12%	12µM*	-18%	-25
COC(=O)CN1C(C(=O)c2ccccc2)=C(OC(=O)c2ccc(C)cc2)c2ccccc2S1(=O)=O	.	.	.	0
CCCCN(CCCC)C1=C(C(=O)c2ccccc2)N(CC)S(=O)(=O)c2ccccc21	.	.	.	-32
CC(C)Cc1ccc(C2=CSC3=NCCN23)cc1	11µM*	.	.	22
COc1ccc([N+](=O)[O-])cc1/C=N/NC(=O)CNC(=O)c1cccc(F)c1	-2%	1.9µM*	26%	4
Cc1cc(C)c2nc(SCC(=O)Nc3ccc(S(=O)(=O)N4CCCC4)cc3)c(C)cc2c1	?	.	9.3µM*	22
CCc1ccc(NC(=O)CN(c2ccc(Cl)cc2)S(=O)(=O)c2ccsc2C(=O)OC)cc1	.	.	.	6
O=C(Nc1ccccc1-c1nc2ccccc2s1)c1ccco1	4µM*	4%	1%	17
Cc1ccccc1C(=O)NC1CCS(=O)(=O)C1 (centres undefined)	1%	.	2%	31
SMILES	HCV inhibitor	Pf growth 96h	Pf growth 48h	HCMV antiviral
CCN1CCN(c2ccc(S(=O)(=O)N3CCCCC3)cc2NC(=O)/C=C/c2ccc(Cl)cc2)CC1	32µM*	.	.	4
CCOc1cc(N2CCOCC2)c(OCC)cc1NCC(=O)N1CCN(Cc2ccccc2)CC1	?	5.9µM*	?	0
N#C/C(=C\C1CC=CCC1)c1nc2ccccc2[nH]1 (centres undefined)	?	.	8.3µM*	-82*
O=c1cc(CN2CCCC2)c2ccccc2o1	.	.	.	9
COc1ccc(NC(=O)CN2CCN(S(=O)(=O)c3ccc(C(C)C)cc3)CC2)cc1OC	4%	-26%	?	-9
CCOc1ccccc1N1C(=O)CC(=O)NC1=O	8%	24%	23%	0
COc1ccc(-n2c(N)c(C(=O)NCc3ccco3)c3nc4ccccc4nc32)c(OC)c1	?	?	?	-11
CCc1ccccc1NC(=O)CSc1nc2c(oc3ccccc32)c(=O)n1-c1ccccc1F	.	.	.	-16
COc1cc(/C=N/N2CCOCC2)ccc1OCc1ccccc1	-19%	-2%	0%	-105*
Cc1c(C#N)c2ccccc2n1CC(=O)NC(C)c1ccccc1 (centres undefined)	16%	.	2.9µM*	15
O=C(Nc1ccccc1C(=O)Nc1ccc2c(c1)OCO2)c1ccco1	13µM*	127%	59%	2
COc1cccc(-c2cc(C(=O)Nc3c(C)nn(Cc4ccccc4)c3C)no2)c1	10µM*	?	?	?
CCSc1c(C(=O)NC)ccc2c1C(=O)c1ccccc1C2=O	7%	15µM*	-9%	28
CC(C)(C)NC(=O)CSc1nc2ccccc2c(=O)[nH]1	13%	77%	12µM*	179
COc1ccc2c(c1)[nH]c1c(C)nccc12	?	?	?	-95*
Nc1ccc(-c2ncc(-c3ccccc3)o2)cc1	?	?	9.3µM*	?
O=C(CNc1ccc(Br)cc1)Nc1ccc(S(=O)(=O)N2CCCCC2)cc1	.	.	.	22
O=C(Nc1ccccc1-c1nc2ccccc2s1)c1cccnc1Cl	35µM*	20%	12%	-15
CS(=O)(=O)c1ccc([C@@H](O)[C@@H](COC(=O)CN)NC(=O)C(Cl)Cl)cc1	.	1.9µM*	?	.
COC(=O)/C(C#N)=C/c1c(N2CCN(Cc3ccc4c(c3)OCO4)CC2)nc2c(C)cccn2c1=O	28%	?	?	0
COC(=O)C1=C(c2ccc(OC(F)(F)F)cc2)C[C@@H]2CC[C@H]1N2C(=O)NCCc1ccccc1	?	?	3.7µM*	?
CCc1cccc(-n2nnc(-c3nc(-c4cccs4)no3)c2N)c1	.	.	.	15
Cc1nc2c(c(C)c1CCC(=O)NCc1ccc(Cl)cc1)c(=O)n(C)c(=O)n2C	.	.	.	8

Screening data: PubChem, National Center for Advancing Translational Sciences (NCATS)
